B1: unnamed (peptide)
chain: HKVLRPFLLRRLKKD
B2: unnamed (peptide)
chain: RRGPAPPPPPRASRP

molecular target: AgAbp1; test: SPOT peptide array binding signal intensity (averaged, normalized) (arbitrary units (background-subtracted, floor 0; scale differs between SH3 domains)); higher = stronger binding of the SH3 domain to the peptide
Procedure, shortened: (§1)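 GST-fused SH3 domains from four yeast species were expressed in E. coli BL21(DE3), purified on glutathione Sepharose and incubated at 10 μg/ml overnight at 4°C in TBS-based blocking buffer on cellulose membranes carrying synthetic 15-mer peptides, with cysteines replaced by serines. Bound protein was detected with anti-GST antibody, an HRP anti-mouse secondary and luminol, then imaged and quantified with Genespotter. Binding signal is the normalized, background-subtracted spot intensity averaged over replicates, in arbitrary units that differ between domains.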

Row | Binder | SPOT peptide array binding signal intensity
1 | B1 | 172
2 | B2 | 181

molecular target: AgBbc1; test: as above
Procedure, shortened: as §1

Row | Binder | SPOT peptide array binding signal intensity
3 | B1 | ≤ 0
4 | B2 | 646

molecular target: AgBem1-D1; test: as above
Procedure, shortened: as §1

Row | Binder | SPOT peptide array binding signal intensity
5 | B1 | ≤ 0
6 | B2 | 410

molecular target: AgBzz1-D1; test: as above
Procedure, shortened: as §1

Row | Binder | SPOT peptide array binding signal intensity
7 | B1 | 1.5
8 | B2 | 582

molecular target: AgBzz1-D2; test: as above
Procedure, shortened: as §1

Row | Binder | SPOT peptide array binding signal intensity
9 | B1 | 31.5
10 | B2 | 164

molecular target: AgCyk3; test: as above
Procedure, shortened: as §1

Row | Binder | SPOT peptide array binding signal intensity
11 | B1 | ≤ 0
12 | B2 | 2

molecular target: AgFus1; test: as above
Procedure, shortened: as §1

Row | Binder | SPOT peptide array binding signal intensity
13 | B1 | 479
14 | B2 | 23

molecular target: AgHof1; test: as above
Procedure, shortened: as §1

Row | Binder | SPOT peptide array binding signal intensity
15 | B1 | 39.4
16 | B2 | 63.8

molecular target: AgHse1; test: as above
Procedure, shortened: as §1

Row | Binder | SPOT peptide array binding signal intensity
17 | B1 | 2970
18 | B2 | 32.5

molecular target: AgLsb1; test: as above
Procedure, shortened: as §1

Row | Binder | SPOT peptide array binding signal intensity
19 | B1 | 0.5
20 | B2 | 80.2

molecular target: AgLsb4; test: as above
Procedure, shortened: as §1

Row | Binder | SPOT peptide array binding signal intensity
21 | B1 | 19.5
22 | B2 | 485

molecular target: AgMyo5; test: as above
Procedure, shortened: as §1

Row | Binder | SPOT peptide array binding signal intensity
23 | B1 | ≤ 0
24 | B2 | 89

molecular target: AgNbp2; test: as above
Procedure, shortened: as §1

Row | Binder | SPOT peptide array binding signal intensity
25 | B1 | 45.8
26 | B2 | 205

molecular target: AgRvs167; test: as above
Procedure, shortened: as §1

Row | Binder | SPOT peptide array binding signal intensity
27 | B1 | 0.5
28 | B2 | 339

molecular target: AgSho1; test: as above
Procedure, shortened: as §1

Row | Binder | SPOT peptide array binding signal intensity
29 | B1 | 156
30 | B2 | 13

molecular target: AgSla1-D1-D2; test: as above
Procedure, shortened: as §1

Row | Binder | SPOT peptide array binding signal intensity
31 | B1 | 27
32 | B2 | 21

molecular target: AgSla1-D3; test: as above
Procedure, shortened: as §1

Row | Binder | SPOT peptide array binding signal intensity
33 | B1 | 2.75
34 | B2 | 14

molecular target: CaAbp1-D1; test: as above
Procedure, shortened: as §1

Row | Binder | SPOT peptide array binding signal intensity
35 | B1 | 569
36 | B2 | 1290

molecular target: CaAbp1-D2; test: as above
Procedure, shortened: as §1

Row | Binder | SPOT peptide array binding signal intensity
37 | B1 | 617
38 | B2 | 281

molecular target: CaBbc1; test: as above
Procedure, shortened: as §1

Row | Binder | SPOT peptide array binding signal intensity
39 | B1 | ≤ 0
40 | B2 | 1160

molecular target: CaBem1-D1; test: as above
Procedure, shortened: as §1

Row | Binder | SPOT peptide array binding signal intensity
41 | B1 | 3.5
42 | B2 | 1890

molecular target: CaBzz1-D1; test: as above
Procedure, shortened: as §1

Row | Binder | SPOT peptide array binding signal intensity
43 | B1 | ≤ 0
44 | B2 | 3450

molecular target: CaBzz1-D2; test: as above
Procedure, shortened: as §1

Row | Binder | SPOT peptide array binding signal intensity
45 | B1 | ≤ 0
46 | B2 | 2600

molecular target: CaCyk3; test: as above
Procedure, shortened: as §1

Row | Binder | SPOT peptide array binding signal intensity
47 | B1 | ≤ 0
48 | B2 | 216

molecular target: CaFus1; test: as above
Procedure, shortened: as §1

Row | Binder | SPOT peptide array binding signal intensity
49 | B1 | 2980
50 | B2 | 124

molecular target: CaHof1; test: as above
Procedure, shortened: as §1

Row | Binder | SPOT peptide array binding signal intensity
51 | B1 | 7.63e-06
52 | B2 | 6.5

molecular target: CaHse1; test: as above
Procedure, shortened: as §1

Row | Binder | SPOT peptide array binding signal intensity
53 | B1 | 124
54 | B2 | 6.75

molecular target: CaLsb1; test: as above
Procedure, shortened: as §1

Row | Binder | SPOT peptide array binding signal intensity
55 | B1 | ≤ 0
56 | B2 | 0.75

molecular target: CaLsb4; test: as above
Procedure, shortened: as §1

Row | Binder | SPOT peptide array binding signal intensity
57 | B1 | ≤ 0
58 | B2 | 1000

molecular target: CaMyo5; test: as above
Procedure, shortened: as §1

Row | Binder | SPOT peptide array binding signal intensity
59 | B1 | ≤ 0
60 | B2 | 9

molecular target: CaNbp2; test: as above
Procedure, shortened: as §1

Row | Binder | SPOT peptide array binding signal intensity
61 | B1 | 715
62 | B2 | 209

molecular target: CaRvs167; test: as above
Procedure, shortened: as §1

Row | Binder | SPOT peptide array binding signal intensity
63 | B1 | 6.08
64 | B2 | 805

molecular target: CaRvs167-3; test: as above
Procedure, shortened: as §1

Row | Binder | SPOT peptide array binding signal intensity
65 | B1 | 281
66 | B2 | 11

molecular target: CaSho1; test: as above
Procedure, shortened: as §1

Row | Binder | SPOT peptide array binding signal intensity
67 | B1 | 736
68 | B2 | 18.5

molecular target: CaSla1-D1-D2; test: as above
Procedure, shortened: as §1

Row | Binder | SPOT peptide array binding signal intensity
69 | B1 | 8.5
70 | B2 | 2130

molecular target: CaSla1-D3; test: as above
Procedure, shortened: as §1

Row | Binder | SPOT peptide array binding signal intensity
71 | B1 | 15.5
72 | B2 | 143

molecular target: ScAbp1; test: as above
Procedure, shortened: as §1

Row | Binder | SPOT peptide array binding signal intensity
73 | B1 | 271
74 | B2 | 272

molecular target: ScBbc1; test: as above
Procedure, shortened: as §1

Row | Binder | SPOT peptide array binding signal intensity
75 | B1 | ≤ 0
76 | B2 | 150

molecular target: ScBem1-D1; test: as above
Procedure, shortened: as §1

Row | Binder | SPOT peptide array binding signal intensity
77 | B1 | 19.5
78 | B2 | 6

molecular target: ScBzz1-D1; test: as above
Procedure, shortened: as §1

Row | Binder | SPOT peptide array binding signal intensity
79 | B1 | 22.5
80 | B2 | 457

molecular target: ScBzz1-D2; test: as above
Procedure, shortened: as §1

Row | Binder | SPOT peptide array binding signal intensity
81 | B1 | ≤ 0
82 | B2 | 68.5

molecular target: ScCyk3; test: as above
Procedure, shortened: as §1

Row | Binder | SPOT peptide array binding signal intensity
83 | B1 | 38
84 | B2 | 16

molecular target: ScFus1; test: as above
Procedure, shortened: as §1

Row | Binder | SPOT peptide array binding signal intensity
85 | B1 | 742
86 | B2 | 12.5

molecular target: ScHof1; test: as above
Procedure, shortened: as §1

Row | Binder | SPOT peptide array binding signal intensity
87 | B1 | ≤ 0
88 | B2 | 12.2

molecular target: ScHse1; test: as above
Procedure, shortened: as §1

Row | Binder | SPOT peptide array binding signal intensity
89 | B1 | 2170
90 | B2 | 28.5

molecular target: ScLsb1; test: as above
Procedure, shortened: as §1

Row | Binder | SPOT peptide array binding signal intensity
91 | B1 | ≤ 0
92 | B2 | 132

molecular target: ScLsb2; test: as above
Procedure, shortened: as §1

Row | Binder | SPOT peptide array binding signal intensity
93 | B1 | ≤ 0
94 | B2 | 54

molecular target: ScLsb3; test: as above
Procedure, shortened: as §1

Row | Binder | SPOT peptide array binding signal intensity
95 | B1 | ≤ 0
96 | B2 | 1380

molecular target: ScLsb4; test: as above
Procedure, shortened: as §1

Row | Binder | SPOT peptide array binding signal intensity
97 | B1 | ≤ 0
98 | B2 | 892

molecular target: ScMyo3; test: as above
Procedure, shortened: as §1

Row | Binder | SPOT peptide array binding signal intensity
99 | B1 | 1.12
100 | B2 | 160

molecular target: ScMyo5; test: as above
Procedure, shortened: as §1

Row | Binder | SPOT peptide array binding signal intensity
101 | B1 | 2.5
102 | B2 | 279

molecular target: ScNbp2; test: as above
Procedure, shortened: as §1

Row | Binder | SPOT peptide array binding signal intensity
103 | B1 | 102
104 | B2 | 158

molecular target: ScPex13; test: as above
Procedure, shortened: as §1

Row | Binder | SPOT peptide array binding signal intensity
105 | B1 | 0.5
106 | B2 | 1150

molecular target: ScRvs167; test: as above
Procedure, shortened: as §1

Row | Binder | SPOT peptide array binding signal intensity
107 | B1 | 3.42
108 | B2 | 2010

molecular target: ScSho1; test: as above
Procedure, shortened: as §1

Row | Binder | SPOT peptide array binding signal intensity
109 | B1 | 994
110 | B2 | 668

molecular target: ScSla1-D1-D2; test: as above
Procedure, shortened: as §1

Row | Binder | SPOT peptide array binding signal intensity
111 | B1 | ≤ 0
112 | B2 | 4710

molecular target: ScSla1-D3; test: as above
Procedure, shortened: as §1

Row | Binder | SPOT peptide array binding signal intensity
113 | B1 | 3.25
114 | B2 | 8.25

molecular target: SpAbp1-D1; test: as above
Procedure, shortened: as §1

Row | Binder | SPOT peptide array binding signal intensity
115 | B1 | 250
116 | B2 | 726

molecular target: SpBbc1; test: as above
Procedure, shortened: as §1

Row | Binder | SPOT peptide array binding signal intensity
117 | B1 | 3
118 | B2 | 24

molecular target: SpBzz1-D1; test: as above
Procedure, shortened: as §1

Row | Binder | SPOT peptide array binding signal intensity
119 | B1 | 70
120 | B2 | 1820

molecular target: SpBzz1-D2; test: as above
Procedure, shortened: as §1

Row | Binder | SPOT peptide array binding signal intensity
121 | B2 | 340

molecular target: SpCyk3; test: as above
Procedure, shortened: as §1

Row | Binder | SPOT peptide array binding signal intensity
122 | B2 | 13

molecular target: SpHof1; test: as above
Procedure, shortened: as §1

Row | Binder | SPOT peptide array binding signal intensity
123 | B2 | 52

molecular target: SpHof1-2; test: as above
Procedure, shortened: as §1

Row | Binder | SPOT peptide array binding signal intensity
124 | B2 | 27.8

molecular target: SpHof1-3; test: as above
Procedure, shortened: as §1

Row | Binder | SPOT peptide array binding signal intensity
125 | B2 | 420

molecular target: SpHse1; test: as above
Procedure, shortened: as §1

Row | Binder | SPOT peptide array binding signal intensity
126 | B2 | 37.8

molecular target: SpLsb1; test: as above
Procedure, shortened: as §1

Row | Binder | SPOT peptide array binding signal intensity
127 | B2 | 107

molecular target: SpLsb4; test: as above
Procedure, shortened: as §1

Row | Binder | SPOT peptide array binding signal intensity
128 | B2 | 1730

molecular target: SpMyo1; test: as above
Procedure, shortened: as §1

Row | Binder | SPOT peptide array binding signal intensity
129 | B2 | 391

molecular target: SpNbp2; test: as above
Procedure, shortened: as §1

Row | Binder | SPOT peptide array binding signal intensity
130 | B2 | 15.5

molecular target: SpPex13; test: as above
Procedure, shortened: as §1

Row | Binder | SPOT peptide array binding signal intensity
131 | B2 | 2

molecular target: SpRvs167; test: as above
Procedure, shortened: as §1

Row | Binder | SPOT peptide array binding signal intensity
132 | B2 | 2270

molecular target: SpSla1-D1-D2; test: as above
Procedure, shortened: as §1

Row | Binder | SPOT peptide array binding signal intensity
133 | B2 | 571

molecular target: SpSla1-D3; test: as above
Procedure, shortened: as §1

Row | Binder | SPOT peptide array binding signal intensity
134 | B2 | ≤ 0

— the supplement of paper PMC4466140
